Tgondii IFNg: T. gondii growth inhibition with IFN-gamma, primary screen, cell-based; activity change, negative = inhibition, % (test concentration not listed); 69,000 tested, 3.8% active; Toxoplasma gondii growth in IFN-gamma-treated host cells; hits give low values; in the data active means activity change below about -70%, passing the limit was not always enough;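 further: host cells are HeLa cells infected with Toxoplasma gondii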
Hits are given with their value; – = inactive. Many of the other results were omitted from the sample, so hits are more common in it than they were.

SMILES	Tgondii IFNg
COc1ccc(-c2ccccc2[C@H]2[C@@H](C#N)N(C(=O)NC(C)C)[C@H]2CO)cc1	–
O=C(NCCc1ccccc1)c1ccccc1Cl	–
COCCN1CC2CC(C(=O)NCC3CC3)C(C1)O2 (stereo not given)	–
Cc1cccc(-n2c(SCC(N)=O)nnc2-c2cccs2)c1C	–
O=S(=O)(Cc1ccccc1)N1CC2CN(Cc3ccccc3)CC2C1 (stereo not given)	–
Cc1ccc(-c2nnc(-c3ccc4c(c3)OCO4)o2)cc1	–
CCOC(=O)C1CCN(C(=O)c2nn(-c3ccccc3)nc2C)CC1	–
CC1CCN(S(=O)(=O)c2ccc3c(c2)CCC(=O)N3CC(=O)Nc2cccc(Cl)c2)CC1	-87
CN(Cc1cccc2ncccc12)Cc1cnn2cccnc12	–
CCc1ccc(Nc2nc(C(=O)NCc3cccc(OC)c3)nc3ccccc23)cc1	-72
CCNC(=O)N1CCC(NC(=O)C2(c3cccs3)CC2(C)C)CC1 (stereo not given)	–
c1cc(-c2cnn3cc(-c4ccc(N5CCNCC5)cc4)cnc23)c2cccnc2c1	-84.0
Cc1ccc(S(=O)(=O)NCc2ccccc2)cc1	–
CCn1c(CN2C[C@@H]3CC[C@@](O)(c4cnc(OC)nc4OC)[C@@H]3C2)nc2ccccc21	-85
NC1(C(=O)O)CCN(Cc2cccn2-c2ncccn2)C1 (stereo not given)	–
Cc1cc(S(=O)(=O)N(C)Cc2cc(C3CCNCC3)nn2C)ccc1F	–
C=CCN1CC2(CCN(C(=O)c3cnccn3)CC2)OCC1=O	–
COc1ccccc1-c1nc(CN(C)S(=O)(=O)c2ccc(C)cc2C)c(C)o1	-104
CN(C)C(=O)N1CCC2(CC(=O)N(c3ccc4c(c3)OCO4)C2)C1 (stereo not given)	–
CSc1ccc(C2c3[nH]c4ccccc4c3CCN2C(=O)c2cccc(C)c2)cc1 (stereo not given)	-115
CC1CCN(c2ncnc3c2cnn3CC(=O)Nc2ccc(OC(F)(F)F)cc2)CC1	–
O=C(CCc1ccccc1)Nc1ccccc1C(F)(F)F	–
Cc1ccccc1C(=O)NCCc1nc(-c2ccncc2)n[nH]1	–
CC(=O)N1CCOCC1c1nccc(N2CCOCC2)n1 (stereo not given)	–
COc1ccc(-c2cc(C(=O)Nc3ccc4c(c3)CCC(=O)N4)c3ccccc3n2)cc1	–
SMILES	Tgondii IFNg
CC(NC(=O)Cc1nc2ccccc2[nH]1)c1ccc(O)c(F)c1 (stereo not given)	–
C[C@@H]1CN([C@H](C)CO)C(=O)c2c(c3ccccc3n2C)-c2ccccc2CO[C@@H]1CN(C)S(=O)(=O)c1ccc([N+](=O)[O-])cc1	–
CN1CCN(C2=Nc3ccccc3Sc3ccc(Cl)cc32)CC1	–
CC(C)n1cnc2c(NCC3CC3)nc(C3CCN(C(=O)c4ccccc4)CC3)cc21	-82
O=C(Nc1ccc(Cl)cc1)Nc1ccc(Cl)c(C(F)(F)F)c1	-76.6
CCN(CC)C(=O)c1cc(=O)n(CC(=O)Nc2cccc(C)c2C)c2ccccc12	–
CC1(C)CCC(c2ccc(Cl)cc2)=C(CN2CCN(c3ccc(C(=O)NS(=O)(=O)c4ccc(N[C@H](CCN5CCOCC5)CSc5ccccc5)c(S(=O)(=O)C(F)(F)F)c4)cc3)CC2)C1	-72
Cn1nc(-c2ccc(-c3ccnc(SCc4ccccc4)n3)s2)cc1C(F)(F)F	-97
COc1ccc(CCNC(=O)CSc2nc(C(C)(C)C)nc3ccccc23)cc1OC	–
Cc1ccccc1-c1ccc2c(c1)O[C@@H](CN(C)C(=O)Nc1ccc(C(F)(F)F)cc1)[C@H](C)CN([C@H](C)CO)S2(=O)=O	-92.4
CCOc1ccc(S(=O)(=O)N2CCC(c3nc(C(=O)N(C)C)c(C)o3)CC2)cc1	–
CCCN1C(=O)CCc2cc(NC(C)=O)ccc21	–
O=C(C1CC1)N1CCc2c(ncnc2NCCCC2CCOC2)C1 (stereo not given)	–
Cc1ccc(Cl)cc1N(CC(=O)Nc1c(F)cccc1F)S(C)(=O)=O	-76
CCN1c2cc(C)ccc2-n2cccc2C12CCN(C(=O)NCc1ccc(F)cc1)CC2	-114
CC(=O)N1CC(=O)N(c2ccccc2)CC12CCN(CC1CCOCC1)C2 (stereo not given)	-85.9
Cc1ccccc1OCC(=O)NCCc1sc(-c2cccc(F)c2)nc1C	–
Cc1nc(-c2cccc(F)c2)sc1CCNC(=O)c1ccc(C(F)(F)F)cc1	-89.9
CSc1cccc(NC(=O)Cn2c(=O)cc(-c3nc(C(C)C)no3)c3ccccc32)c1	–
CCOC[C@@H]1CCC[C@]12CN(Cc1cccs1)CCO2	–
N#CCCNC(=O)c1cc2c(c3ccccc3n2CC2CC2)n1-c1ncccn1	–
COC(=O)Cn1c(-c2ccccc2)cn2c3c(=O)n(C)c(=O)n(C)c3nc12	–
CCCc1ncncc1C(=O)NCc1cc(F)cc2c(C)c(C)[nH]c12	–
O=C(/C=C/c1ccccc1)c1ccc(O)cc1O	–
O=C(NCc1cccnc1-n1ccnc1)C1CCCc2c1[nH]c1ccccc21 (stereo not given)	–
SMILES	Tgondii IFNg
c1cn2c(n1)CN(CC1CCOC1)CC(Cn1cncn1)C2 (stereo not given)	–
COc1ncccc1NC(=O)c1cc(-c2cnc(N3CCCC3)nc2)cn1CC1CC1	–
CCn1cc(CN2CCc3c(N)nc(N4CCCC4)nc3C2)c(C)n1	–
Cc1ccnn1CCNC(=O)c1cccc(-c2ncn[nH]2)c1	–
COc1ccc(-n2nnnc2SCC(=O)N2CCc3ccccc32)c(OC)c1	–
CN(C(=O)c1ncn2c1CN(CC1CC1)S(=O)(=O)c1ccccc1-2)c1ccccc1	-105
CC(C)NC(=O)N1Cc2nccn2CC(COc2cccnc2)C1 (stereo not given)	–
CCOc1ccc(-c2nc(Cn3nnc(C(=O)Nc4ccccc4)c3C)c(C)o2)cc1	–
Fc1ccc(CN2C[C@H](N3CCOCC3)C3OCCCC32)cc1 (stereo not given in full)	–
CNCC(O)Cn1cc(C)c(C(C)=O)c1C (stereo not given)	–
